“And” between values parts separate entries of the source, which are not always exact repeats. Equal entries are not always repeated. Compounds without any hit were thinned out: in the full panel of roughly 83,000, 20% have a hit.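 Assay: single dose, 48 h. Readout: percent growth (0 = no net growth; negative = cell death). Active: <10.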 The source made the active and inactive calls.
Assays:
Test in all cases: NCI-60 one-dose screen, 48 h (100 = growth as untreated, 0 = no growth, -100 = all killed)
T-47D breast = test system: T-47D breast
BT-549 breast = test system: BT-549 breast
MDA-MB-435 melanoma = test system: MDA-MB-435 melanoma
SW-620 colon = test system: SW-620 colon
MCF7 breast = test system: MCF7 breast
HCT-116 colon = test system: HCT-116 colon
HCC-2998 colon = test system: HCC-2998 colon
KM12 colon = test system: KM12 colon

## CCCCCCCCCCCCCCCCCCOP(=O)([O-])OC1CC[N+](C)(C)CC1
T-47D breast; 10 µM unless noted
  growth: -18.4% (active) and 2.5% (active)
BT-549 breast; 10 µM unless noted
  growth: 24.3% (inactive) and -14.9% (active)
MDA-MB-435 melanoma; 10 µM unless noted
  growth: 15.8% (inactive) and -67.3% (active)
SW-620 colon; 10 µM unless noted
  growth: 46.3% (inactive) and 25% (inactive)
MCF7 breast; 10 µM
  growth: 38.5% (inactive) and 18.4% (inactive)
HCT-116 colon; 10 µM unless noted
  growth: 19.5% (inactive) and -41.9% (active)
HCC-2998 colon; 10 µM unless noted
  growth: 5.08% (active) and -75.7% (active)

## O=C(/C=C\c1cc(Br)ccc1O)/C=C/c1cc(Br)ccc1O
T-47D breast; 10 µM unless noted
  growth: 6.69% (active)
BT-549 breast; 10 µM unless noted
  growth: -12.3% (active)
MDA-MB-435 melanoma; 10 µM unless noted
  growth: -47.9% (active)
SW-620 colon; 10 µM unless noted
  growth: -43.4% (active)
MCF7 breast; 10 µM
  growth: 6.18% (active)
HCT-116 colon; 10 µM unless noted
  growth: -97.8% (active)
HCC-2998 colon; 10 µM unless noted
  growth: -74.4% (active)

## CCOC(=O)/C(=C\c1ccc(-c2ccccc2)cc1)C(C)=O
T-47D breast; 10 µM unless noted
  growth: 105% (inactive)
BT-549 breast; 10 µM unless noted
  growth: 98.8% (inactive)
MDA-MB-435 melanoma; 10 µM unless noted
  growth: 98.9% (inactive)
SW-620 colon; 10 µM unless noted
  growth: 101% (inactive)
MCF7 breast; 10 µM
  growth: 93.3% (inactive)
HCT-116 colon; 10 µM unless noted
  growth: 103% (inactive)
HCC-2998 colon; 10 µM unless noted
  growth: 95.2% (inactive)
KM12 colon; 10 µM unless noted
  growth: 104% (inactive)

## O=C(O)c1c(Cl)c(Cl)c(Cl)c(Cl)c1-c1c2cc(I)c(=O)c(I)c-2oc2c(I)c(O)c(I)cc12
T-47D breast; 10 µM
  growth: 110% (inactive) and 85.9% (inactive) and 95.8% (inactive)
T-47D breast; 100 µM
  growth: -47.8% (active)
BT-549 breast; 10 µM
  growth: 108% (inactive) and 117% (inactive) and 43.5% (inactive)
BT-549 breast; 100 µM
  growth: -47.5% (active)
SW-620 colon; 10 µM
  growth: 107% (inactive) and 140% (inactive) and 109% (inactive)
SW-620 colon; 100 µM
  growth: 13.7% (inactive)
MCF7 breast; 10 µM
  growth: 101% (inactive) and 98.9% (inactive) and 81.2% (inactive)
MCF7 breast; 100 µM
  growth: -38.3% (active)
HCT-116 colon; 10 µM
  growth: 106% (inactive) and 103% (inactive) and 114% (inactive)
HCT-116 colon; 100 µM
  growth: 0.594% (active)
HCC-2998 colon; 10 µM
  growth: 110% (inactive) and 106% (inactive) and 113% (inactive)
HCC-2998 colon; 100 µM
  growth: -7.72% (active)
KM12 colon; 10 µM
  growth: 102% (inactive) and 99.9% (inactive) and 104% (inactive)
KM12 colon; 100 µM
  growth: 67.9% (inactive)

## O=C(Nc1ccc(F)cc1)ON=C1CCCCC1
T-47D breast; 10 µM unless noted
  growth: 79% [100 µM] (inactive)
BT-549 breast; 10 µM unless noted
  growth: 106% [100 µM] (inactive)
MDA-MB-435 melanoma; 10 µM unless noted
  growth: 98.1% [100 µM] (inactive)
SW-620 colon; 10 µM unless noted
  growth: 99.8% [100 µM] (inactive)
MCF7 breast; 100 µM
  growth: 98.2% (inactive)
HCT-116 colon; 10 µM unless noted
  growth: 99.2% [100 µM] (inactive)
HCC-2998 colon; 10 µM unless noted
  growth: 106% [100 µM] (inactive)

## COc1ccc(-c2cscc2N)cc1
T-47D breast; 10 µM
  growth: 60% (inactive)
T-47D breast; 100 µM
  growth: 17.3% (inactive)
BT-549 breast; 10 µM
  growth: 69.5% (inactive)
BT-549 breast; 100 µM
  growth: -32.7% (active)
MDA-MB-435 melanoma; 10 µM
  growth: 79.1% (inactive)
MDA-MB-435 melanoma; 100 µM
  growth: 30.4% (inactive)
SW-620 colon; 10 µM
  growth: 88.5% (inactive)
SW-620 colon; 100 µM
  growth: 48.4% (inactive)
MCF7 breast; 10 µM
  growth: 47.3% (inactive)
MCF7 breast; 100 µM
  growth: 19.9% (inactive)
HCT-116 colon; 10 µM
  growth: 73.3% (inactive)
HCT-116 colon; 100 µM
  growth: 26.4% (inactive)
HCC-2998 colon; 10 µM
  growth: 80.1% (inactive)
HCC-2998 colon; 100 µM
  growth: 39.6% (inactive)
